Values joined by “and” are separate entries in the source; they are usually repeats but may differ in a detail not shown here. Equal entries are not always repeated. Hit rate of the full screen: of about 5,500 compounds, about 2,000 (36%) were called active. Another 18% or so got no clear call; they are omitted. No stated cut-off is given here; in the data, active means normalized growth mostly below about 0.91 (no sharp cut-off); inconclusive means no clear call, values can overlap the other calls; inactive means mostly above about 0.92. Some of the results follow.
Assay: chemical genetic growth profiling, strain panel (AID 1159580);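 further: tested at 20 µM; growth read once vehicle control cultures reached saturation at 30 °C; 1 = growth at the plate median or of vehicle wells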
Settings: S. cerevisiae deletion strains, growth OD

Measured: normalized growth

COc1ccc(C(=O)c2ccccc2O)c(O)c1
0.676 (active) and 0.932 (inactive): locus YJL095W, strain BCK1, stronger effect = lower value
inactive: locus YAL013W, strain DEP1, stronger effect = lower value 0.91 | locus YAL021C, strain ccr4, stronger effect = lower value 0.992 | locus YBR229C, strain ROT2, stronger effect = lower value 0.95 | locus YCL029C, strain bik1, stronger effect = lower value 0.929 | locus YDL005C, strain med2, stronger effect = lower value 0.918 | locus YDL035C, strain GPR1, stronger effect = lower value 0.962 | locus YDL074C, strain BRE1, stronger effect = lower value 0.845 | locus YDL101C, strain DUN1, stronger effect = lower value 0.944 | locus YDL134C, strain PPH21, stronger effect = lower value 0.933 | locus YDL185W, strain tfp1, stronger effect = lower value 0.921 | locus YDR069C, strain doa4, stronger effect = lower value 0.912 | locus YDR101C, strain arx1, stronger effect = lower value 0.949 | locus YDR150W, strain NUM1, stronger effect = lower value 0.961 | locus YDR162C, strain NBP2, stronger effect = lower value 0.926 | locus YEL061C, strain CIN8, stronger effect = lower value 0.952 | locus YER110C, stronger effect = lower value 0.913 | locus YER155C, strain BEM2, stronger effect = lower value 0.949 | locus YER167W, strain BCK2, stronger effect = lower value 0.951 | locus YFR010W, strain ubp6, stronger effect = lower value 0.902 | locus YGL078C, strain dbp3, stronger effect = lower value 0.947 | locus YGL086W, strain mad1, stronger effect = lower value 0.932 | locus YGR078C, strain PAC10, stronger effect = lower value 0.903 | locus YGR229C, strain SMI1, stronger effect = lower value 0.894 | locus YHR030C, strain SLT2, stronger effect = lower value 0.922 and 0.947 | locus YHR079C, strain IRE1 (second series), stronger effect = lower value 0.932 | locus YHR079C, strain IRE1, stronger effect = lower value 0.957 | locus YHR094C, strain hxt1, stronger effect = lower value 0.933 | locus YHR129C, strain ARP1, stronger effect = lower value 0.949 | locus YHR200W, strain rpn10, stronger effect = lower value 0.937 | locus YIL066C, strain RNR3, stronger effect = lower value 0.946 | locus YIL073C, strain SPO22, stronger effect = lower value 0.84 | locus YIL125W, strain kgd1, stronger effect = lower value 0.943 | locus YJL115W, strain asf1, stronger effect = lower value 0.91 | locus YJL134W, strain LCB3, stronger effect = lower value 0.953 | locus YJL168C, strain set2, stronger effect = lower value 0.938 | locus YJL187C, strain SWE1 (second series), stronger effect = lower value 0.896 | locus YJR043C, strain POL32, stronger effect = lower value 0.976
active: locus YAL026C, strain drs2, stronger effect = lower value 0.815 | locus YAL030W, strain snc1, stronger effect = lower value 0.894 | locus YBL061C, strain skt5, stronger effect = lower value 0.818 | locus YBR009C, strain hhf1, stronger effect = lower value 0.806 | locus YBR021W, strain FUR4, stronger effect = lower value 0.817 | locus YBR023C, strain chs3, stronger effect = lower value 0.867 | locus YBR171W, strain sec66, stronger effect = lower value 0.823 | locus YBR231C, strain swc5, stronger effect = lower value 0.887 | locus YBR279W, strain paf1, stronger effect = lower value 0.902 | locus YCL011C, strain gbp2, stronger effect = lower value 0.876 | locus YCL016C, strain dcc1, stronger effect = lower value 0.905 | locus YCL061C, strain MRC1, stronger effect = lower value 0.888 | locus YCL069W, strain vba3, stronger effect = lower value 0.869 | locus YCR088W, strain abp1, stronger effect = lower value 0.888 | locus YDL040C, strain nat1, stronger effect = lower value 0.893 | locus YDL192W, strain arf1, stronger effect = lower value 0.915 | locus YDR001C, strain nth1, stronger effect = lower value 0.888 | locus YDR137W, strain rgp1, stronger effect = lower value 0.43 | locus YDR159W, strain sac3, stronger effect = lower value 0.757 | locus YDR195W, strain ref2 1.2 [resistant] | locus YDR297W, strain sur2, stronger effect = lower value 0.878 | locus YDR318W, strain mcm21, stronger effect = lower value 0.91 | locus YDR334W, strain swr1, stronger effect = lower value 0.89 | locus YDR335W, strain msn5, stronger effect = lower value 0.889 | locus YDR388W, stronger effect = lower value 0.92 | locus YDR392W, strain spt3, stronger effect = lower value 0.417 | locus YDR502C, strain sam2, stronger effect = lower value 0.871 | locus YEL003W, strain gim4, stronger effect = lower value 0.83 | locus YEL037C, strain rad23, stronger effect = lower value 0.874 | locus YEL061C, strain CIN8 (second series), stronger effect = lower value 0.874 | locus YER015W, strain faa2, stronger effect = lower value 0.876 | locus YER016W, strain bim1, stronger effect = lower value 0.883 | locus YER111C, strain swi4, stronger effect = lower value 0.885 | locus YER155C, strain BEM2 (second series), stronger effect = lower value 0.444 | locus YGL167C, strain pmr1, stronger effect = lower value 0.843 | locus YGL173C, strain kem1, stronger effect = lower value 0.817 | locus YGL227W, strain vid30, stronger effect = lower value 0.879 | locus YGL240W, strain doc1, stronger effect = lower value 0.734 | locus YGL248W, strain PDE1, stronger effect = lower value 0.876 | locus YGL253W, strain hxk2, stronger effect = lower value 0.799 | locus YGR135W, strain pre9, stronger effect = lower value 0.822 | locus YGR252W, strain gcn5, stronger effect = lower value 0.751 | locus YHR013C, strain ard1, stronger effect = lower value 0.725 | locus YHR027C, strain rpn1, stronger effect = lower value 0.883 | locus YHR142W, strain chs7, stronger effect = lower value 0.722 | locus YIR030C, strain dcg1, stronger effect = lower value 0.918 | locus YJL092W, strain hpr5, stronger effect = lower value 0.876 | locus YJL095W, strain BCK1 (second series), stronger effect = lower value 0.727 | locus YJL129C, strain trk1, stronger effect = lower value 0.8 | locus YJL154C, strain vps35, stronger effect = lower value 0.884 | locus YJL164C, strain tpk1, stronger effect = lower value 0.798 | locus YJL166W, strain qcr8, stronger effect = lower value 0.881 | locus YJL187C, strain SWE1, stronger effect = lower value 0.88
